This experiment in a line: HeLa cell cytotoxicity, dose response, cytotoxicity control for MITF activator project, CellTiter-Glo luminescence, cherry-pick samples (AID 540259).

Measured potencies and affinities stand elsewhere. Active and inactive are the calls of the source.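 Rule for the calls: active = cell killing, meaning signal decrease, with fitted half-maximal dose at or below ten times the top valid tested dose; inconclusive = poor fit, or flat curve with 30 to 70% signal loss; inactive = the rest.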

The source of these data is PubChem BioAssay AID540259 (Broad Institute, 2011).

Turning to `O=C(c1nnc(-c2ccc(Cl)cc2)o1)C1CCCC1`, the outcome was inactive.
As for `Cc1ccc(C(=O)Cn2nnc3ccccc32)cc1C`, the call was inactive.
To `COc1ccc(/C=C2\CCn3c2nc2ccccc2c3=O)cc1OC` belongs “inactive”.
On to `O=c1c2ccccc2oc2cc(NCCCn3ccnc3)ccc12`, for which the molecule was classed as inactive.
To `CC(C)CNC(=O)C1CCN(Cc2ccc(OCc3ccccc3)cc2)CC1` belongs “inactive”; to `C#CCSc1nnc(-c2ccc(O)cc2)o1`, “inactive”.
As to `CC(=O)Nc1ccc2c(c1)ncn2-c1ccccc1`, the call was inactive.
As to `CC(C)(C)N1C(=O)c2ccc(C(=O)Nc3nccs3)cc2C1=O`, the call was inactive.
To `c1ccc2c(c1)NC1(CCCC1)n1c-2nc2ccccc21` belongs “inactive”.
The result for `Cc1cccc(NC(=O)c2onc3c2CCCC3)c1C` reads “inactive”.
As to `Cc1cccc(C(=O)Nc2ccn(C)n2)c1`, the outcome was inactive.
The result for `Cc1nc2ccc(NC(=O)Cc3c(F)cccc3Cl)cc2s1` reads “inactive”.
To `COc1ccc(-c2cc(C(=O)Nc3ccccc3F)on2)cc1` belongs “inactive”; to `Cn1cccc1C(=O)N/N=C/c1c(Cl)cccc1Cl`, “inactive”.
Consider `CCN(CC)S(=O)(=O)c1cc(C(=O)Nc2cc(C)[nH]n2)ccc1Cl`, for which the outcome was inactive.
